# The supplement of paper PMC8728848
# Many of the other results were omitted from the sample, so the strongest signals are more common in it than they were.
# Assays:
# Assay in all cases: glycan array binding signal (z-score within array); higher = stronger binding
# [1] = biological target: Fuc(a1-2)[GalNAc(a1-3)]Gal(b1-4)Glc; details: glycan notation: IUPAC condensed, linker removed
# Outline: (§1)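 Glycan array data were curated from 3228 arrays in the Consortium for Functional Glycomics database and kept only where the protein sequence was available. Glycan names were converted to IUPAC-condensed notation, and columns mapping to the same glycan were averaged. The binding signal is a within-array Z-score, averaged across arrays of the same protein sequence at different concentrations or buffers and across linkers. Negative Z-scores can be read as non-binding.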
# [2] = biological target: Fuc(a1-2)[GalNAc(a1-3)]Gal(b1-4)[Fuc(a1-3)]GlcNAc; details: glycan notation: IUPAC condensed, linker removed
# Outline: as §1
# [3] = biological target: Gal(a1-4)Gal(b1-4)Glc; details: glycan notation: IUPAC condensed, linker removed
# Outline: as §1
# [4] = biological target: Gal(b1-3)Gal; details: glycan notation: IUPAC condensed, linker removed
# Outline: as §1
# [5] = biological target: Gal(b1-4)GlcNAc; details: glycan notation: IUPAC condensed, linker removed
# Outline: as §1
# [6] = biological target: Gal(b1-4)GlcNAc(b1-2)Man(a1-3)[Gal(b1-4)GlcNAc(b1-2)Man(a1-6)]Man(b1-4)GlcNAc(b1-4)GlcNAc; details: glycan notation: IUPAC condensed, linker removed
# Outline: as §1
# [7] = biological target: GalNAc(a1-3)Gal; details: glycan notation: IUPAC condensed, linker removed
# Outline: as §1
# [8] = biological target: GalNAc(b1-4)GlcNAc; details: glycan notation: IUPAC condensed, linker removed
# Outline: as §1
# [9] = biological target: GlcNAc(b1-2)Man(a1-3)[GlcNAc(b1-2)Man(a1-6)]Man(b1-4)GlcNAc(b1-4)GlcNAc; details: glycan notation: IUPAC condensed, linker removed
# Outline: as §1
# [10] = biological target: GlcNAc(b1-3)Gal; details: glycan notation: IUPAC condensed, linker removed
# Outline: as §1
# [11] = biological target: GlcNAc(b1-6)Gal(b1-4)GlcNAc; details: glycan notation: IUPAC condensed, linker removed
# Outline: as §1
# [12] = biological target: Man(a1-2)Man(a1-2)Man(a1-6)[Man(a1-3)]Man; details: glycan notation: IUPAC condensed, linker removed
# Outline: as §1
# [13] = biological target: Man(a1-2)Man(a1-3)[Man(a1-2)Man(a1-6)]Man; details: glycan notation: IUPAC condensed, linker removed
# Outline: as §1
# [14] = biological target: Man(a1-3)[Man(a1-6)]Man(a1-6)[Man(a1-3)]Man(b1-4)GlcNAc(b1-4)GlcNAc; details: glycan notation: IUPAC condensed, linker removed
# Outline: as §1
# [15] = biological target: Neu5Ac(a2-3)Gal(b1-3)[Neu5Ac(a2-3)Gal(b1-4)]GlcNAc; details: glycan notation: IUPAC condensed, linker removed
# Outline: as §1
# [16] = biological target: Neu5Ac(a2-3)Gal(b1-4)Glc; details: glycan notation: IUPAC condensed, linker removed
# Outline: as §1
# [17] = biological target: Neu5Ac(a2-6)Gal(b1-4)Glc; details: glycan notation: IUPAC condensed, linker removed
# Outline: as §1
# [18] = biological target: Neu5Ac(a2-8)Neu5Ac(a2-8)Neu5Ac(a2-8)Neu5Ac(a2-3)[GalNAc(b1-4)]Gal(b1-4)Glc; details: glycan notation: IUPAC condensed, linker removed
# Outline: as §1
# [19] = biological target: Fuc(a1-2)[Gal(a1-3)]Gal(b1-4)[Fuc(a1-3)]GlcNAc; details: glycan notation: IUPAC condensed, linker removed; mutation: D325N
# Outline: as §1
# [20] = biological target: Fuc(a1-3)[Gal3S(b1-4)]Glc6S; details: glycan notation: IUPAC condensed, linker removed; mutation: D325N
# Outline: as §1
# [21] = biological target: Gal(a1-2)Gal; details: glycan notation: IUPAC condensed, linker removed; mutation: D325N
# Outline: as §1
# [22] = biological target: Gal(a1-3)Gal(b1-3)GlcNAc; details: glycan notation: IUPAC condensed, linker removed; mutation: D325N
# Outline: as §1
# [23] = biological target: Gal(a1-3)Gal(b1-4)Glc; details: glycan notation: IUPAC condensed, linker removed; mutation: D325N
# Outline: as §1
# [24] = biological target: Gal(b1-3)[Neu5Ac(b2-6)]GalNAc; details: glycan notation: IUPAC condensed, linker removed; mutation: D325N
# Outline: as §1
# [25] = biological target: Gal(b1-4)GlcNAc(b1-3)Gal(b1-4)[Fuc(a1-3)]GlcNAc(b1-3)Gal(b1-4)[Fuc(a1-3)]GlcNAc; details: glycan notation: IUPAC condensed, linker removed; mutation: D325N
# Outline: as §1
# [26] = biological target: Gal(b1-4)GlcNAc(b1-6)Gal(b1-4)GlcNAc(b1-6)GalNAc; details: glycan notation: IUPAC condensed, linker removed; mutation: D325N
# Outline: as §1
# [27] = biological target: Gal(b1-4)GlcNAc(b1-6)GalNAc; details: glycan notation: IUPAC condensed, linker removed; mutation: D325N
# Outline: as §1
# [28] = biological target: Gal(b1-4)GlcNAc(b1-6)[Gal(b1-3)]GalNAc; details: glycan notation: IUPAC condensed, linker removed; mutation: D325N
# Outline: as §1
# [29] = biological target: GlcNAc(b1-3)Gal(b1-4)Glc; details: glycan notation: IUPAC condensed, linker removed; mutation: D325N
# Outline: as §1
# [30] = biological target: Man(a1-2)Man(a1-2)Man(a1-3)Man; details: glycan notation: IUPAC condensed, linker removed; mutation: D325N
# Outline: as §1
# [31] = biological target: Man(a1-2)Man(a1-3)[Man(a1-2)Man(a1-6)]Man(a1-6)[Man(a1-2)Man(a1-2)Man(a1-3)]Man; details: glycan notation: IUPAC condensed, linker removed; mutation: D325N
# Outline: as §1
# [32] = biological target: Man(a1-2)Man(a1-6)[Man(a1-3)]Man(a1-6)[Man(a1-2)Man(a1-2)Man(a1-3)]Man; details: glycan notation: IUPAC condensed, linker removed; mutation: D325N
# Outline: as §1
# [33] = biological target: Man(a1-3)[Man(a1-6)]Man(a1-6)[Man(a1-3)]Man; details: glycan notation: IUPAC condensed, linker removed; mutation: D325N
# Outline: as §1
# [34] = biological target: Neu5Ac(a2-3)Gal(b1-3)GlcNAc; details: glycan notation: IUPAC condensed, linker removed; mutation: D325N
# Outline: as §1
# [35] = biological target: Neu5Ac(a2-3)Gal(b1-4)[Fuc(a1-3)]GlcNAc(b1-3)Gal(b1-4)GlcNAc; details: glycan notation: IUPAC condensed, linker removed; mutation: D325N
# Outline: as §1
# [36] = biological target: Neu5Ac(a2-3)GalNAc(b1-4)GlcNAc; details: glycan notation: IUPAC condensed, linker removed; mutation: D325N
# Outline: as §1
# [37] = biological target: Neu5Ac(a2-6)Gal; details: glycan notation: IUPAC condensed, linker removed; mutation: D325N
# Outline: as §1
# [38] = biological target: Neu5Ac(a2-6)GalNAc; details: glycan notation: IUPAC condensed, linker removed; mutation: D325N
# Outline: as §1
# [39] = biological target: Neu5Ac(a2-8)Neu5Ac(a2-8)Neu5Ac; details: glycan notation: IUPAC condensed, linker removed; mutation: D325N
# Outline: as §1
binder,measurement,setting,value
PMA (Polygonatum multiflorum) (protein) LLTTTLFVFISSTRSLASTNVLYSDVGNAILNAKESLIYGDYRLDMQSDCNLVLYNKAAPYWASGTRWSWGGNCHLNLQSNGELVMYAYLGRTRIAIWRSGIISATGSYALVLKYDGALHVHGPSLWSTNATGPTTPTTASWSIDSTLWSGDVATIGPTIANGDYKLELLDTCNLTLSNTKTGQVLWYTNTTDWVHDCYVNIEGNGELKIKYLGGATLWSNKVGAGYTNNYVLGLRPDGKLDTYNAPIWSPTIGPGVHVAPAVYNASSNAVAAEGNGEKIAMVTGRAKNST,glycan array binding signal (z-score),[1],-0.249
same,glycan array binding signal (z-score),[2],-0.236
same,glycan array binding signal (z-score),[3],-0.244
same,glycan array binding signal (z-score),[4],-0.195
same,glycan array binding signal (z-score),[5],-0.068
same,glycan array binding signal (z-score),[6],7.37
same,glycan array binding signal (z-score),[7],-0.253
same,glycan array binding signal (z-score),[8],-0.246
same,glycan array binding signal (z-score),[9],5.03
same,glycan array binding signal (z-score),[10],-0.263
same,glycan array binding signal (z-score),[11],-0.255
same,glycan array binding signal (z-score),[12],5.65
same,glycan array binding signal (z-score),[13],4.98
same,glycan array binding signal (z-score),[14],2.16
same,glycan array binding signal (z-score),[15],-0.191
same,glycan array binding signal (z-score),[16],-0.233
same,glycan array binding signal (z-score),[17],-0.255
same,glycan array binding signal (z-score),[18],-0.245
Surfactant Protein D (Human); Neck + Carbohydrate Recognition Domain (NCRD) (Homo sapiens) (protein) MLLFLLSALVLLTQPLGYLEAEMKTYSHRTMPSACTLVMCSSVESGLPGRDRDGREGPRGEKGDPGLPGAAGQAGMPGQAGPVGPKGDNGSVGEPGPKGDTGPSGPPGPPGVPGPAGREGALGKQGNIGPQGKPGPKGEAGPKGEVGAPGMQGSAGARGLAGPKGERGVPGERGVPGNTGAAGSAGAMGPQGSPGARGPPGLKGDKGIPGDKGAKGESGLPDVASLRQQVEALQGQVQHLQAAFSQYKKVELFPNGQSVGEKIFKTAQFVKPFTEAQLLCTQAGGQLASPRSAAENAALQQLVVAKNEAAFLSMTDSKTEGKFTYPTGESLVYSNWAPGEPNDNGGSEDCVEIFTNGKWNDRACGEKRLVVCEF,glycan array binding signal (z-score),[19],-0.1
same,glycan array binding signal (z-score),[20],-0.117
same,glycan array binding signal (z-score),[21],-0.109
same,glycan array binding signal (z-score),[22],-0.169
same,glycan array binding signal (z-score),[23],-0.123
same,glycan array binding signal (z-score),[24],-0.139
same,glycan array binding signal (z-score),[25],-0.105
same,glycan array binding signal (z-score),[26],-0.132
same,glycan array binding signal (z-score),[27],-0.138
same,glycan array binding signal (z-score),[28],-0.128
same,glycan array binding signal (z-score),[29],-0.118
same,glycan array binding signal (z-score),[11]; mutation: D325N,-0.138
same,glycan array binding signal (z-score),[30],2.18
same,glycan array binding signal (z-score),[13]; mutation: D325N,1.77
same,glycan array binding signal (z-score),[31],9.38
same,glycan array binding signal (z-score),[32],8.54
same,glycan array binding signal (z-score),[33],11.2
same,glycan array binding signal (z-score),[14]; mutation: D325N,0.338
same,glycan array binding signal (z-score),[34],-0.127
same,glycan array binding signal (z-score),[35],-0.114
same,glycan array binding signal (z-score),[36],-0.148
same,glycan array binding signal (z-score),[37],-0.148
same,glycan array binding signal (z-score),[17]; mutation: D325N,-0.153
same,glycan array binding signal (z-score),[38],-0.129
same,glycan array binding signal (z-score),[39],-0.163
